# BAZ2B block = blocks human BAZ2B; Q9UIF8; AlphaScreen BAZ2B-H3K14Ac peptide displacement; Potency, µM (top dose mostly 114 µM), usual class: inhibitors; 360,000 tested, 4.4% active; AID 504333; note: nearly all actives have a fitted effect of over 60% in size
#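 Protein-peptide AlphaScreen: BAZ2B 50 nM, b-H3K14Ac 50 nM, 1x PBS pH 7.4 + 0.01% Tween-20. Preincubation 30 min RT; cpd 30 min RT (top 110 uM); beads 20 min RT, light-protected.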
# JMJD2A Tudor = blocks the human JMJD2A Tudor domain. O75164. AlphaScreen JMJD2A-Tudor / H3K4me3 peptide binding. Potency, µM (titrated, usually from 114 µM), usual class: inhibitors. 390,000 tested, 4.4% active; note: nearly all actives have a fitted effect of over 50% in size
# Target sequence (O75164 whole entry, looked up, the tested form may be a part): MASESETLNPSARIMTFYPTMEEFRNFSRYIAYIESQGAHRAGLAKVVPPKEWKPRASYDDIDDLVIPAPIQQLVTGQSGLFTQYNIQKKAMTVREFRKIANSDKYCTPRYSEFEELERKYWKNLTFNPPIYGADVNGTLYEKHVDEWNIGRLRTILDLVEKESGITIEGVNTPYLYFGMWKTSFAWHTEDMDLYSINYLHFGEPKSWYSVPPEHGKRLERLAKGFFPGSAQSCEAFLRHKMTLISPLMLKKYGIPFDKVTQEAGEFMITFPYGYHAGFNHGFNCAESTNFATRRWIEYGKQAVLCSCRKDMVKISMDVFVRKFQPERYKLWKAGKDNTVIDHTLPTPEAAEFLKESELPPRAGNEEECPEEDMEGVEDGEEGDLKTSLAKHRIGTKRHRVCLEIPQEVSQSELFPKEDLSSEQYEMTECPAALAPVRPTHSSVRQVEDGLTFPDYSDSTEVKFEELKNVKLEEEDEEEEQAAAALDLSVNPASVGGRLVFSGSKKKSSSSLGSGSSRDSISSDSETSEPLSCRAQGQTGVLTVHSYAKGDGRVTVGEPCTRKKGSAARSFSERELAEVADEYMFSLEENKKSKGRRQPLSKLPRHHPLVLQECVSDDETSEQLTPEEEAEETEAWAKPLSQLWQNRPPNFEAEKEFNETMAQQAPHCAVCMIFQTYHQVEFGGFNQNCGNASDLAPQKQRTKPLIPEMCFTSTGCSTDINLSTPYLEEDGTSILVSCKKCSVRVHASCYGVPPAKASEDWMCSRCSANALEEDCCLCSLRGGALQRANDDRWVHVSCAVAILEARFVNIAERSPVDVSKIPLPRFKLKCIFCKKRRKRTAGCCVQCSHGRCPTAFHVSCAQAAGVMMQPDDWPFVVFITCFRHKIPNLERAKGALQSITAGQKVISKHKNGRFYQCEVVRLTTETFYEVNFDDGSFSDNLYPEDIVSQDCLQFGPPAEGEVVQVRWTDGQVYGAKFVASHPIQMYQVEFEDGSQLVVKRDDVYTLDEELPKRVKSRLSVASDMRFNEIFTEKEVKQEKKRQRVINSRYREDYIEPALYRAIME
# G9a block = blocks human histone lysine methyltransferase G9a; Potency, µM (highest dose often 102 µM), usual class: inhibitors; AID 504332; G9a H3K9 monomethylation, AlphaScreen, 2 h; 350,000 tested, 8.8% active; Q96KQ7; note: nearly all actives have a fitted effect of over 75% in size
#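 G9a (20 nM) was preincubated 15 min with compound, then reacted 2 h at room temperature with 500 nM biotin-H3K9 peptide and 20 µM SAM. Monomethyl-H3K9 detected by AlphaScreen using anti-H3K9me1 antibody.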
# HP1b binding inh = HP1-beta chromodomain-methylated histone interaction inhibition; P83916; AlphaScreen HP1-beta / biotin-H3K9me3 peptide binding; Potency, µM (highest dose often 114 µM), usual class: inhibitors; 390,000 tested, 0.56% active; AID 540317; note: nearly all actives have a fitted effect of over 70% in size
#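 HP1-beta protein (50 nM final) preincubated 30 min at room temperature with biotinylated H3(1-18)K9me3 peptide (50 nM) in PBS pH 7.4, 0.01% Tween-20, then compound added for 30 min. AlphaScreen streptavidin donor/nickel chelate acceptor beads (10 ug/mL final), 30 min dark, luminescence read.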
# GLS inhibitor = blocks human kidney-isoform glutaminase activity; O94925; 410,000 tested, 0.21% active; Potency, µM (series often up to 45.5 µM), actives largely listed as inhibitors; GLS enzymatic activity, qHTS titration
#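 hKGA in 45 mM KH2PO4 pH 8.2, 0.02% Tween-20 with pin-transferred compounds; 1 mM L-glutamine (stock) plus glutamate oxidase/HRP/Amplex Red coupling added. Fluorescence read initially and after 30 min at RT.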
# A number is an active result; – = inactive; ? = inconclusive; · = no result given; [ ] = dose if it differs, or a comment. Shown are actives, neighbours in structure and some others; about 10% of the full set was active somewhere. Calls come from the whole dose curve; as a rule, active = well fitted curve in the direction sought with a large enough effect; inconclusive = small, poorly fitted or top-dose-only effect, or another doubt; inactive = no such curve, though single readings can be large; an effect the other way counts as inactive or inconclusive.
SMILES,BAZ2B block,JMJD2A Tudor,G9a block,HP1b binding inh,GLS inhibitor
O=C1Cc2ccccc2C(c2ccc(Br)cc2)N1 (stereo not given),–,–,–,–,–
COCCCn1c(=O)c2ccccc2n(CC(=O)NC2CCCCC2)c1=O,–,–,–,–,–
COc1ccc(C(=O)C[n+]2ccccc2C)cc1,–,25µM,–,?,?
Fc1ccc(CNC(=S)Nc2cccc(C(F)(F)F)c2)cc1,–,–,–,–,–
O=C(CC(NCc1ccccn1)C(=O)O)Nc1ccccc1Cl (stereo not given),2.8µM,20µM,–,–,–
CC(=O)Nc1ccc(S(=O)(=O)N/N=C/c2ccc(C)o2)cc1,?,–,44.7µM,–,–
CCOC1=C2[C@H](c3ccccc3)N(S(=O)(=O)c3ccc(C)cc3)[C@H](C(C)C)[C@H]2n2c(=O)n(-c3ccccc3)c(=O)n2C1,·,·,·,·,–
COc1ccc(-c2nc3ccccc3o2)cc1NC(=O)c1ccc(N2CCC(C)CC2)c([N+](=O)[O-])c1,–,–,–,–,–
CCN1C(=O)/C(=C\c2ccc3c(c2)OCO3)C(C(=O)OC)=C1C,?,–,50µM,?,–
CCOc1ccccc1-n1nnc(-c2nc(-c3ccccc3C)no2)c1C,–,–,–,–,–
O=C1CCc2cc([S+](=O)([O-])Nc3ccc(N[S+](=O)([O-])c4ccc5c(c4)CCC(=O)N5)cc3)ccc2N1,·,–,·,·,·
Cc1ccc(CN2CCNC(=O)C2CC(=O)N(C)CCc2ccccc2)cc1 (stereo not given),–,–,–,–,–
CCCn1c(SCC(=O)N2CCN(C(C)=O)CC2)nc2sc3c(c2c1=O)CCC3,–,–,71µM,–,–
O=C(O)COc1cccc(/C=C2/SC(=S)N(Cc3ccccc3)C2=O)c1,?,50µM,45µM,–,–
CC(C)c1ccc(NC(=O)c2cc([N+](=O)[O-])ccc2N2CCOCC2)cc1,–,–,?,–,–
Cn1cc(Br)c(C(=O)Nc2c(F)c(F)c(F)c(F)c2F)n1,–,–,–,–,–
COc1cc(OC)cc(C(=O)NNC(=S)NC2CC2)c1,–,–,56µM,–,?
CCCCN(CC)CCOc1cccc2ccccc12,·,·,–,·,·
CCn1c(O)c(C#N)c(C)cc1=O,–,–,44.7µM,–,–
Cc1cccc(C)c1Nc1nnc(SCc2cc([N+](=O)[O-])cc3c2OCOC3)s1,?,–,50µM,–,–
CCC(C)NC(=O)Nc1ccc(Br)cc1 (stereo not given),–,–,–,–,–
Clc1ccc(OCc2nnc(SCc3nc4ccccc4[nH]3)n2Cc2ccco2)cc1,–,?,40µM,–,–
OCC1=C[C@@H](O)[C@@H]2C=CO[C@@H](O[C@@H]3O[C@H](CO)[C@@H](O)[C@H](O)[C@H]3O)[C@H]12,·,–,·,–,–
Nc1c(C(=O)Nc2ccccc2F)sc2nc3c(cc12)CCCCCC3,–,–,–,–,–
CCN(CC)C(=O)CSc1nc(-c2cccs2)cc(-c2cccs2)c1C#N,–,–,4µM,–,?
SMILES,BAZ2B block,JMJD2A Tudor,G9a block,HP1b binding inh,GLS inhibitor
CCO[C@@H](Cc1ccc(OCCc2ccc(OS(C)(=O)=O)cc2)cc1)C(=O)O,·,·,·,·,–
Cc1nc(NC(=O)c2csc3ccccc23)sc1C,–,–,45µM,–,–
COC(=O)CSc1ccc2nnc(-c3ccc(F)cc3)n2n1,–,–,79µM,–,–
COc1ccc(/C=C2\SC(=S)N(CCC(=O)Nc3ccc(O)cc3)C2=O)cc1,–,–,–,–,–
O=C(Nc1nccs1)C(Br)C(Br)c1ccccc1 (stereo not given),–,–,3.5µM,–,–
Cn1c(=O)oc2cc(S(=O)(=O)NCc3ccccn3)ccc21,–,–,12.6µM,–,–
N#Cc1ccsc1NC(=O)C1CCN(C(=O)c2ccc(Cl)cc2)CC1,–,–,50µM,–,–
Cc1cc(-c2n[nH]c(=S)n2Cc2ccco2)n(C)n1,–,20µM,8.9µM,–,–
CC(C)[C@H](NC(=O)CCCn1nnc2ccccc2c1=O)C(=O)O,–,–,·,–,–
COc1ccc(-n2c(SCC(=O)N3CCCCC3C)nnc2-c2cccnc2)cc1 (stereo not given),–,–,40µM,–,–
CCN1CCCC1CNCc1cccc(OC)c1OCc1ccccc1 (stereo not given),–,–,–,–,–
CN(C)CCCNCC(=O)NN(c1ccccc1)c1ccccc1,32µM,0.79µM,–,–,–
COc1ccc(C2Nc3ccccc3C(=O)N2Cc2ccco2)cc1COc1ccc(F)cc1 (stereo not given),–,–,–,–,–
COc1cccc(OC)c1OCCNC(C)(C)C,50µM,8.9µM,·,–,–
COc1ccc(/C=C/C(=O)NCc2ccccn2)cc1,–,–,–,–,–
COC(=O)C/C=C/[C@@H](C)[C@@H](/C=N/OC[C@H]1O[C@H](c2ccccc2)C=C[C@@H]1Oc1ccc(OC)cc1)NS(=O)(=O)c1ccc(C)cc1,–,·,?,·,·
CN1CCN(C(=O)c2ccc3c(=O)n(Cc4ccc(Cl)cc4)c(=S)[nH]c3c2)CC1,–,–,45µM,–,?
Nc1c(-c2nc(-c3cccs3)no2)nnn1-c1cccc(F)c1,–,–,–,–,–
O=C(CCNS(=O)(=O)c1ccc(Br)cc1)NCCc1ccccc1,–,–,–,–,–
COc1cc(/C=C2\COC/C(=C\c3ccc(O)c(OC)c3)C2=O)ccc1O,?,?,32µM,?,–
CN(C)S(=O)(=O)c1ccc(=S)[nH]c1,·,56µM,1.4µM,?,–
Cc1ccc(NC(=O)CCC(=O)OCC(=O)c2ccc(Oc3ccc([N+](=O)[O-])cc3)cc2)cc1C,–,–,–,–,–
COCCN1C(=O)C(=O)/C(=C(/O)c2ccc(S(=O)(=O)N3CCOCC3)cc2)C1c1cccc(Cl)c1 (stereo not given),–,–,–,–,–
COc1cc(/C=C2/C(=O)NN(c3cccc(Cl)c3)C2=O)cc(OC)c1O,28.2µM,50.1µM,14.1µM,?,–
Brc1ccc(-c2noc(COc3ccc4ccccc4c3)n2)o1,?,–,45µM,–,–
CC1(c2nnnn2-c2ccc3c(c2)OCCO3)CCC(=O)N1C1CCN(Cc2ccccc2)CC1 (stereo not given),·,·,·,·,–
NS(=O)(=O)c1ccc(N/N=C/c2ccc(C(=O)O)cc2)c([N+](=O)[O-])c1,?,–,·,–,–
CCOC(=O)c1ccc(N2CCN(c3cc(C)ccc3C)CC2)c(N)c1,?,?,44.7µM,–,–
CC(C)CN=Cc1c(O)c([N+](=O)[O-])cc2oc3c(c12)CCCC3,?,–,–,–,–

# Bioassay records from PubChem BioAssay.
